Test results taken from PubChem BioAssay (NCI).
Compounds without any hit were thinned out: in the full panel of roughly 83,000, 20% have a hit.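 Assay: single dose, 48 h. Readout: percent growth (0 = no net growth; negative = cell death). Active: <10.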

Experiments:
Experiment in all cases: NCI-60 one-dose screen, 48 h (100 = growth as untreated, 0 = no growth, -100 = all killed)
HCT-15 colon = details: 10 µM
HT29 colon = details: 10 µM
SNB-75 CNS = details: 10 µM
SNB-19 CNS = details: 10 µM
U251 CNS = details: 10 µM
PC-3 prostate = details: 10 µM
SK-MEL-5 melanoma = details: 10 µM
UACC-62 melanoma = details: 10 µM unless noted
LOX IMVI melanoma = details: 10 µM
SK-MEL-28 melanoma = details: 10 µM
EKVX NSCLC = details: 10 µM
SN12C renal = details: 10 µM
UO-31 renal = details: 10 µM
TK-10 renal = details: 10 µM unless noted
ACHN renal = details: 10 µM
CAKI-1 renal = details: 10 µM
A498 renal = details: 10 µM
CCRF-CEM leukemia = details: 10 µM
MOLT-4 leukemia = details: 10 µM
SK-MEL-2 melanoma = details: 10 µM

Measured: growth

Cc1cccc(C(=O)N(C(C)C)C(C)C)c1
inactive: HCT-15 colon 96.7% | HT29 colon 92.8% | SNB-75 CNS 95% | SNB-19 CNS 99.6% | U251 CNS 92.5% | PC-3 prostate 92.8% | SK-MEL-5 melanoma 95.3% | UACC-62 melanoma 96.5% | LOX IMVI melanoma 96.1% | SK-MEL-28 melanoma 103% | EKVX NSCLC 95% | SN12C renal 96.1% | UO-31 renal 94.4% | TK-10 renal 87% | ACHN renal 101% | CAKI-1 renal 96.4% | A498 renal 71.9% | CCRF-CEM leukemia 90.7% | MOLT-4 leukemia 108%

OCC(O)C(O)C(O)C(O)/C=N/O (stereo not given)
inactive: HCT-15 colon 105% | HT29 colon 103% | SNB-75 CNS 96.1% | SNB-19 CNS 98.3% | U251 CNS 91% | PC-3 prostate 73.2% | SK-MEL-5 melanoma 101% | UACC-62 melanoma 93.3% | LOX IMVI melanoma 98.3% | SK-MEL-28 melanoma 114% | EKVX NSCLC 105% | SN12C renal 106% | UO-31 renal 98.4% | ACHN renal 112% | CAKI-1 renal 104% | A498 renal 102% | CCRF-CEM leukemia 81.6% | MOLT-4 leukemia 82.7%

C=CC[N+](C)(C)C
inactive: HCT-15 colon 98.7% | HT29 colon 104% | SNB-75 CNS 94.3% | SNB-19 CNS 98.7% | U251 CNS 101% | PC-3 prostate 97.6% | SK-MEL-5 melanoma 105% | UACC-62 melanoma 102% | LOX IMVI melanoma 92.2% | SK-MEL-28 melanoma 107% | SK-MEL-2 melanoma 111% | SN12C renal 101% | UO-31 renal 97% | TK-10 renal 92.7% | ACHN renal 100% | A498 renal 106% | MOLT-4 leukemia 94%

COCCCC/C(=N\OCCN)c1ccc(C(F)(F)F)cc1
inactive: HCT-15 colon 103% | HT29 colon 96% | SNB-75 CNS 79.9% | SNB-19 CNS 100% | U251 CNS 97.4% | PC-3 prostate 79.8% | SK-MEL-5 melanoma 99.6% | UACC-62 melanoma 97.5% | LOX IMVI melanoma 94.8% | SK-MEL-28 melanoma 117% | EKVX NSCLC 93.1% | SN12C renal 94% | UO-31 renal 74.1% | TK-10 renal 98.9% | ACHN renal 98.6% | CAKI-1 renal 83.5% | A498 renal 89.1% | CCRF-CEM leukemia 101% | MOLT-4 leukemia 96.7%

COC(=O)/C=C/C(=O)NC(N)=O
inactive: HCT-15 colon 96.3% | HT29 colon 102% | SNB-75 CNS 76.2% | SNB-19 CNS 104% | U251 CNS 96.8% | PC-3 prostate 96.5% | SK-MEL-5 melanoma 104% | UACC-62 melanoma 101% | LOX IMVI melanoma 97.1% | SK-MEL-28 melanoma 97.8% | SK-MEL-2 melanoma 85.2% | SN12C renal 101% | UO-31 renal 91.5% | TK-10 renal 102% | ACHN renal 99.4% | CAKI-1 renal 99.2% | A498 renal 98.6% | MOLT-4 leukemia 100%

N#CCCc1ccc(O)cc1
inactive: HCT-15 colon 95.1% | HT29 colon 108% | SNB-75 CNS 88.3% | SNB-19 CNS 110% | U251 CNS 96.9% | PC-3 prostate 102% | SK-MEL-5 melanoma 105% | UACC-62 melanoma 102% | LOX IMVI melanoma 107% | SK-MEL-28 melanoma 105% | SK-MEL-2 melanoma 104% | SN12C renal 107% | TK-10 renal 113% | ACHN renal 99.9% | CAKI-1 renal 95.4% | A498 renal 104% | MOLT-4 leukemia 98.5%

O=C(O)CSCSCC(=O)O
inactive: HCT-15 colon 98.7% | HT29 colon 107% | SNB-75 CNS 77.2% | SNB-19 CNS 96.6% | U251 CNS 94.3% | PC-3 prostate 103% | SK-MEL-5 melanoma 103% | UACC-62 melanoma 100% | LOX IMVI melanoma 97.3% | SK-MEL-28 melanoma 97.8% | SK-MEL-2 melanoma 94.8% | SN12C renal 104% | UO-31 renal 92.3% | TK-10 renal 93.6% | ACHN renal 101% | CAKI-1 renal 96.9% | A498 renal 80.4% | MOLT-4 leukemia 101%

OC1CCCc2ccccc21 (stereo not given)
inactive: HCT-15 colon 108% | HT29 colon 101% | SNB-75 CNS 88% | SNB-19 CNS 90.8% | U251 CNS 108% | PC-3 prostate 103% | SK-MEL-5 melanoma 111% | UACC-62 melanoma 100% | LOX IMVI melanoma 104% | SK-MEL-28 melanoma 120% | EKVX NSCLC 100% | SN12C renal 99% | UO-31 renal 60.6% | TK-10 renal 86.4% | ACHN renal 97.9% | CAKI-1 renal 121% | A498 renal 120% | CCRF-CEM leukemia 94.8% | MOLT-4 leukemia 105%

CC1=CC(C)(C)NC(=S)N1c1ccc(S(=O)(=O)O)c2cccc(S(=O)(=O)O)c12
inactive: HCT-15 colon 105% | HT29 colon 133% | SNB-75 CNS 90.5% | SNB-19 CNS 109% | U251 CNS 113% | PC-3 prostate 92.5% | SK-MEL-5 melanoma 101% | UACC-62 melanoma 97.5% | LOX IMVI melanoma 107% | SK-MEL-28 melanoma 112% | EKVX NSCLC 115% | SN12C renal 103% | UO-31 renal 72.6% | TK-10 renal 106% | ACHN renal 99.5% | CAKI-1 renal 115% | A498 renal 97.6% | CCRF-CEM leukemia 94.1% | MOLT-4 leukemia 114%

CN(C)/N=C/c1ccccc1O
inactive: HCT-15 colon 100% | HT29 colon 111% | SNB-75 CNS 87.8% | SNB-19 CNS 97.8% | U251 CNS 95.4% | PC-3 prostate 121% | SK-MEL-5 melanoma 103% | UACC-62 melanoma 98.4% | LOX IMVI melanoma 98.7% | SK-MEL-28 melanoma 111% | SK-MEL-2 melanoma 90.3% | SN12C renal 97.7% | UO-31 renal 92.3% | ACHN renal 97.6% | CAKI-1 renal 96.1% | A498 renal 94.5% | CCRF-CEM leukemia 100% | MOLT-4 leukemia 95.9%

CCn1c(=O)n(C)c2c(=O)n(C)c(=O)n(C)c21
inactive: HCT-15 colon 106% | HT29 colon 101% | SNB-75 CNS 97.1% | SNB-19 CNS 102% | U251 CNS 99.3% | PC-3 prostate 97.4% | SK-MEL-5 melanoma 103% | UACC-62 melanoma 107% | LOX IMVI melanoma 96.4% | SK-MEL-28 melanoma 118% | EKVX NSCLC 103% | SN12C renal 105% | UO-31 renal 87.4% | TK-10 renal 102% | ACHN renal 105% | CAKI-1 renal 98.3% | A498 renal 91.7% | CCRF-CEM leukemia 98.2% | MOLT-4 leukemia 101%

CC1=NN(c2ccccc2)C(=O)/C1=C\N1CC(=O)NC1=S
inactive: HCT-15 colon 107% | HT29 colon 103% | SNB-75 CNS 91.2% | SNB-19 CNS 101% | U251 CNS 98.3% | PC-3 prostate 93.6% | SK-MEL-5 melanoma 101% | UACC-62 melanoma 97.1% | LOX IMVI melanoma 98.4% | SK-MEL-28 melanoma 112% | EKVX NSCLC 105% | SN12C renal 101% | UO-31 renal 92% | TK-10 renal 122% | ACHN renal 98.8% | CAKI-1 renal 98% | A498 renal 92.9% | MOLT-4 leukemia 102%

O=c1[nH]nc(SC2CCCCC2)c(=O)[nH]1
inactive: HCT-15 colon 106% | HT29 colon 97.1% | SNB-75 CNS 82.3% | SNB-19 CNS 103% | U251 CNS 103% | PC-3 prostate 90.6% | SK-MEL-5 melanoma 112% | UACC-62 melanoma 113% | LOX IMVI melanoma 92.8% | SK-MEL-28 melanoma 94.8% | EKVX NSCLC 99.5% | SN12C renal 102% | UO-31 renal 77.9% | TK-10 renal 95.3% | ACHN renal 113% | CAKI-1 renal 95% | A498 renal 93.7% | CCRF-CEM leukemia 106% | MOLT-4 leukemia 89%

NCCCN
inactive: HCT-15 colon 101% | HT29 colon 111% | SNB-75 CNS 79.8% | SNB-19 CNS 104% | U251 CNS 95.5% | PC-3 prostate 102% | SK-MEL-5 melanoma 102% | UACC-62 melanoma 109% | LOX IMVI melanoma 112% | SK-MEL-28 melanoma 104% | SK-MEL-2 melanoma 122% | SN12C renal 101% | UO-31 renal 92.6% | TK-10 renal 107% | ACHN renal 103% | A498 renal 114% | CCRF-CEM leukemia 101% | MOLT-4 leukemia 112%

c1ccc2c(c1)Sc1ccccc1S2
inactive: HCT-15 colon 105% | HT29 colon 105% | SNB-75 CNS 89.6% | SNB-19 CNS 100% | U251 CNS 93.4% | PC-3 prostate 91.4% | SK-MEL-5 melanoma 101% | UACC-62 melanoma 102% | LOX IMVI melanoma 98.2% | SK-MEL-28 melanoma 110% | SK-MEL-2 melanoma 112% | SN12C renal 93.2% | TK-10 renal 99.4% | ACHN renal 109% | CAKI-1 renal 103% | A498 renal 94.3% | CCRF-CEM leukemia 97.3% | MOLT-4 leukemia 111%

Cc1cc(C)c(N)c(S(=O)(=O)O)c1
inactive: HCT-15 colon 100% | HT29 colon 103% | SNB-75 CNS 101% | SNB-19 CNS 96.5% | U251 CNS 98.2% | PC-3 prostate 96.6% | SK-MEL-5 melanoma 98.7% | UACC-62 melanoma 93.1% | LOX IMVI melanoma 93.9% | SK-MEL-28 melanoma 132% | EKVX NSCLC 101% | SN12C renal 97.7% | UO-31 renal 76.2% | TK-10 renal 105% | ACHN renal 96.6% | CAKI-1 renal 91.3% | A498 renal 142% | CCRF-CEM leukemia 86% | MOLT-4 leukemia 113%

O=C1OC(=O)C2C1C1(Cl)C(Cl)=C(Cl)C2(Cl)C2C(=O)OC(=O)C21 (stereo not given)
inactive: HCT-15 colon 103% | HT29 colon 104% | SNB-75 CNS 89.1% | SNB-19 CNS 106% | U251 CNS 101% | PC-3 prostate 97.9% | SK-MEL-5 melanoma 103% | UACC-62 melanoma 102% | LOX IMVI melanoma 98.4% | SK-MEL-28 melanoma 107% | SK-MEL-2 melanoma 88.7% | SN12C renal 105% | UO-31 renal 84.4% | TK-10 renal 93% | ACHN renal 105% | CAKI-1 renal 106% | A498 renal 107% | MOLT-4 leukemia 105%

C=CC(=O)OCCCCCCCC
inactive: HCT-15 colon 95% | HT29 colon 124% | SNB-75 CNS 91.2% | SNB-19 CNS 101% | U251 CNS 98.8% | PC-3 prostate 106% | SK-MEL-5 melanoma 110% | UACC-62 melanoma 102% | LOX IMVI melanoma 101% | SK-MEL-28 melanoma 110% | EKVX NSCLC 111% | SN12C renal 103% | UO-31 renal 88.4% | TK-10 renal 140% | ACHN renal 101% | CAKI-1 renal 97.6% | A498 renal 89.8% | CCRF-CEM leukemia 83% | MOLT-4 leukemia 89.9%
